Data taken from PubChem BioAssay (NCATS).
Inconclusive results are not listed. The call rests on the fitted dose curve; in most records, active means well fitted curve in the direction sought with a large enough effect; inconclusive means small, poorly fitted or top-dose-only effect, or another doubt; inactive means no such curve, though single readings can be large or run the other way.

experiment: KB-8-5-11 P-gp reporter qHTS against the NCATS DSHEA and TCM libraries (AID 1919977); conditions: KB-8-5-11 cells; series mostly up to 26.1 µM; activity change, negative = inhibition: at the top concentration; further: 0% is about no effect
How it was run: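 Viability of drug-resistant KB-8-5-11 cells is measured by CellTiter-Glo luminescence following roughly 72 h treatment at 37C. Substances were titrated, with bortezomib as intraplate control.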

Activity change, negative = inhibition, inactive:
Oc1cc(O)c2c(c1)O[C@@H](c1cc(O)c(O)c(O)c1)[C@H](O)C2 6.11%
CCCCC[C@H](O)CC(=O)CCc1ccc(O)c(OC)c1 -9.66%
O=C(O[C@@H]1Cc2c(O)cc(O)cc2O[C@H]1c1cc(O)c(O)c(O)c1)c1cc(O)c(O)c(O)c1 -6.08%
CC1(C)CC[C@]2(C(=O)O)CC[C@]3(C)C(=CCC4[C@@]5(C)CC[C@@H](O)C(C)(C)C5CC[C@]43C)C2C1 (some centres not stated) -18.5%
CC/C=C\C/C=C\C/C=C\CCCCCCCC(=O)O 4.61%
CC/C=C\C/C=C\C/C=C\C/C=C\CCCCC(=O)O -0.921% [at 3.26 µM]
OC[C@H]1O[C@@H](OC[C@H]2O[C@@H](OC/C=C/c3ccccc3)[C@H](O)[C@@H](O)[C@@H]2O)[C@@H](O)[C@@H]1O 1.2% [at 14.4 µM]
CC(C)=CCC[C@](C)(O)[C@H]1CC[C@]2(C)[C@@H]1[C@H](O)CC1[C@@]3(C)CC[C@H](O)C(C)(C)[C@@H]3[C@@H](O[C@@H]3O[C@H](CO)[C@@H](O)[C@H](O)[C@H]3O[C@@H]3O[C@H](CO)[C@@H](O)[C@H](O)[C@H]3O)C[C@]12C (some centres not stated) -2.18% [at 14.4 µM]
CC(C)=CCCC(C)(OC1OC(COC2OC(CO)C(O)C2O)C(O)C(O)C1O)C1CCC2(C)C1C(O)CC1C3(C)CCC(OC4OC(CO)C(O)C(O)C4OC4OC(CO)C(O)C(O)C4O)C(C)(C)C3CCC12C (configuration not stated) -1.88%
CCCCCC(=O)O 4.8% [at 44.5 µM]
CC1=CC[C@H](C(C)C)C=C1 -16.7% [at 44.5 µM]
CC1CC[C@]2(C(=O)O)CC[C@]3(C(=O)O)C(=CCC4[C@@]5(C)CC[C@H](OC6OC(C)C(O)C(OC7OC(CO)C(O)C(O)C7O)C6O)C(C)(C)C5CC[C@]43C)C2C1C (some centres not stated) 7.99% [at 14.4 µM]
O=c1c(O[C@@H]2O[C@H](CO)[C@H](O)[C@H](O)[C@H]2O)c(-c2ccc(O)c(O)c2)oc2cc(O)cc(O)c12 11%
CC1=C2[C@H]([C@@H](C)CC[C@@H]2/C=C(\C)C(=O)O)[C@@H](O)C1 2.32%
NC(Cc1c[nH]c2ccccc12)C(=O)O (configuration not stated) 5.99%
CC[C@H](CC[C@@H](C)[C@H]1CCC2C3CCC4C[C@@H](O)CC[C@]4(C)C3CC[C@@]21C)C(C)C (some centres not stated) 2.04%
O=C(/C=C/c1ccc(O)c2c1[C@H](C(=O)O)[C@@H](c1ccc(O)c(O)c1)O2)O[C@H](Cc1ccc(O)c(O)c1)C(=O)O 2.37%
C=C1CC[C@H](O)C/C1=C\C=C1/CCC[C@]2(C)[C@@H]([C@H](C)CC[C@H](C)C(C)C)CC[C@@H]12 -7.71%
CC1(C)CC[C@]2(C(=O)O)CC[C@]3(C)C(=CCC4[C@@]5(C)CC[C@H](O)[C@@](C)(CO)C5CC[C@]43C)[C@H]2C1 (some centres not stated) -3.82%
Oc1cc(O)c2c(c1)OC(c1ccc(O)c(O)c1)C(O)C2 (configuration not stated) 0.158%
C=C1C[C@@]23CC[C@H]4[C@@](C)(CCC[C@@]4(C)C(=O)O[C@@H]4O[C@H](CO)[C@@H](O)[C@H](O)[C@H]4O)[C@@H]2CC[C@]1(O[C@@H]1O[C@H](CO)[C@@H](O)[C@H](O[C@@H]2O[C@H](CO)[C@@H](O)[C@H](O)[C@H]2O)[C@H]1O[C@@H]1O[C@@H](C)[C@H](O)[C@@H](O)[C@H]1O)C3 -2.46%
O=C(OC[C@H]1O[C@@H](OC(=O)c2cc(O)c(O)c(O)c2)[C@H](OC(=O)c2cc(O)c(O)c(O)c2)[C@@H](OC(=O)c2cc(O)c(O)c(O)c2)[C@@H]1O)c1cc(O)c(O)c(O)c1 3.96% [at 14.4 µM]
